Screening data: PubChem, several laboratories
A selection: hits, their analogues and other compounds. The true share with any hit is near 3.1%.
EP2 mod: EP2 receptor modulators, cAMP readout, primary screen, cell-based, HTRF cAMP, PGE2 stimulation | AID 940, 2007 | Prostaglandin E2 receptor EP2 subtype (Homo sapiens), P43116 | actives 0.83% (n = 260,000) | induction, % at 25 µM | EP2-expressing cells, cAMP HTRF FRET, PGE2 co-stimulation;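 active = compounds whose cAMP rise, as percent of the full-agonist control response, exceeds 60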;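 note: rat C6 glioma line stably carrying human EP2 under a CMV promoter; the protocol text gives 20 µM as final concentration; 100% = response of wells given 1 µM PGE2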
PGE2 EP2 inh: human EP2 receptor antagonists, primary screen, TR-FRET cAMP, C6 glioma cells; Prostaglandin E2 receptor EP2 subtype (Homo sapiens), P43116; actives 0.52% (n = 260,000); inhibition, % at 25 µM; C6 glioma cells expressing human EP2; cells stimulated with saturating PGE2;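 active = percent inhibition above 40 after rounding to a whole number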;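 note: rat C6 glioma host cells with rolipram phosphodiesterase inhibitor present; the protocol text gives 20 µM as final concentration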
S1P3 antagonist: S1P3 receptor antagonists, primary screen, cell-based; Sphingosine 1-phosphate receptor 3 (Homo sapiens), Q99500; CHO S1P3 NFAT-BLA reporter, FRET fluorescence, antagonist mode; inhibition, % at 4.98 µM; actives 0.27% (n = 170,000); AID 485, 2006;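 active = inhibition above the plate cutoff, the mean inhibition of test wells on that plate plus 3 SD, cut at about 28% in these data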;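 note: cells challenged with S1P at its EC80 of 0.8 µM; blue over green emission ratio from cleaved BLA substrate after 4 h stimulation; 0% = S1P-stimulated wells and 100% = unstimulated DMSO-only wells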
Cl transport mod: KCC2 cotransporter modulators, thallium flux, primary screen, cell-based, HEK293 KCC2, FluoZin-2 fluorescence, MLSMR | actives 2.2% (n = 190,000) | KCC2 cells, thallium flux FluoZin-2 fluorescence | Solute carrier family 12 member 5 (Homo sapiens), Q9H2X9 | B-score of Tl+ flux slope (higher = more flux/activation; lower = inhibition) at 10 µM;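 active = thallium flux slope and its plate-corrected score both differing from the plate sample mean at a set confidence after two filtering rounds, in either direction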;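 note: slope of fluorescence scaled to starting intensity during 10 to 20 s after thallium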
Target sequence (Q9H2X9 whole entry, looked up): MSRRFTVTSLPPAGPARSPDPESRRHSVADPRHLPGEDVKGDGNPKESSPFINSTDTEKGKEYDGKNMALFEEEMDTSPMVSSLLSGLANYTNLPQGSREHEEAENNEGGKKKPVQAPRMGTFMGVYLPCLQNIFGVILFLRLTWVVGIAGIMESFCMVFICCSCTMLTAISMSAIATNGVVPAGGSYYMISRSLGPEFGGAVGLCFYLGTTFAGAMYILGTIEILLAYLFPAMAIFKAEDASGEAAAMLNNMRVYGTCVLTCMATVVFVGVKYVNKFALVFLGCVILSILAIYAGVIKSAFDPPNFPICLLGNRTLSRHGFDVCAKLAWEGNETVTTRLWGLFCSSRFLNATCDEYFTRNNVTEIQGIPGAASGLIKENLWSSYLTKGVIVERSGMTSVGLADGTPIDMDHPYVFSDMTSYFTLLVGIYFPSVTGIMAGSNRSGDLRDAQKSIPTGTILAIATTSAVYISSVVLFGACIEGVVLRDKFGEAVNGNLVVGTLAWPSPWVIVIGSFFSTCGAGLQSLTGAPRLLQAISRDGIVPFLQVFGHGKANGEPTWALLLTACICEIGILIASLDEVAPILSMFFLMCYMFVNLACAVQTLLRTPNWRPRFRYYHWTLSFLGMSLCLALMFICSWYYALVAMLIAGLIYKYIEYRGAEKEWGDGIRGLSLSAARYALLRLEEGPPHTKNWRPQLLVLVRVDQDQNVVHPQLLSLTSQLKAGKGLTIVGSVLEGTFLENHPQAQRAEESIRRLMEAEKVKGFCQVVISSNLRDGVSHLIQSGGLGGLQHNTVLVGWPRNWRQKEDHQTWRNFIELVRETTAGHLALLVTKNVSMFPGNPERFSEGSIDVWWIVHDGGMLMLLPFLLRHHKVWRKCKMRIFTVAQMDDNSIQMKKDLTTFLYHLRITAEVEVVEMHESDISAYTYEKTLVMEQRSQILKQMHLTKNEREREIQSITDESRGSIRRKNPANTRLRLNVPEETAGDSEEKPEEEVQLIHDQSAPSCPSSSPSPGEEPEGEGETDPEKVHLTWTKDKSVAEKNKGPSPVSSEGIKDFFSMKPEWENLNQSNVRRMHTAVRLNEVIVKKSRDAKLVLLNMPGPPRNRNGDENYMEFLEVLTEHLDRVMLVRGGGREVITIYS
KCC2 sec1: KCC2 modulators in sodium-free buffer, confirmation, cell-based, HEK293 KCC2, thallium flux, secondary assay | shares compounds with Cl transport mod | FluoZin2 fluorescence; stronger effect = higher value | normalised thallium flux (F/F0 slope) at 10 µM | actives 15% (n = 3,700);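 active = thallium flux slope above the same plate's solvent-only control mean plus 3 SD; inconclusive = the two replicate wells disagree; inactive = no significant difference from solvent-only control wells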
KCC2 bumet counter: thallium flux persisting under bumetanide in KCC2 cells, confirmation, counter-screen for KCC2 modulator project, cell-based, HEK293 KCC2, FluoZin2, secondary assay 3; shares compounds with Cl transport mod; HEK293-KCC2 + bumetanide/ouabain; stronger effect = higher value; normalized thallium flux at 10 µM; actives 49% (n = 3,700);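 active = thallium entry rate above the same plate's blocked-transporter control wells by more than 3 SD; inconclusive = the two repeat wells disagree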;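 note: raw slope of fluorescence over initial fluorescence between 10 and 20 s after thallium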
KCC2 sec2: KCC2 modulators without ouabain present, confirmation, cell-based, HEK293 KCC2, thallium flux, FluoZin2, secondary assay 2. thallium flux FluoZin2 fluorescence; actives lie on both sides; F/F0 rise rate, 10–20 s post-thallium. shares compounds with Cl transport mod. normalized thallium flux at 10 µM. actives 23% (n = 3,700);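 active = thallium flux slope more than 3 SD above or below the plate's solvent-only control mean, mostly below; inconclusive = the two repeat wells disagreed; inactive = no significant shift from solvent-only controls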;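 note: raw slope with 0.1% DMSO as baseline and bumetanide as block control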
HEK293 Tl flux: thallium flux modulation in parental HEK cells, confirmation, counter-screen for KCC2 modulator project, cell-based, counterscreen 1; shares compounds with Cl transport mod; HEK293 parental cells, thallium flux FluoZin2, ouabain; baseline-ratio fluorescence slope, 10–20 s after thallium; thallium flux rate (normalised fluorescence) at 10 µM; actives 46% (n = 3,700); AID 1716, 2009;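 active = thallium flux rate significantly above the same plate's solvent-only control wells, beyond their mean plus 3 SD; inconclusive = the two replicate wells gave conflicting results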
KCC2 ouabain: KCC2 inhibitors and activators, ouabain retest, confirmation, HEK-KCC2 cells. raw Tl+ flux slope (below DMSO = inhibition, above = activation) at 10 µM. HEK293-KCC2, thallium flux FluoZin2 fluorescence; bidirectional: low = inhibitor, high = activator. actives 48% (n = 3,700). shares compounds with Cl transport mod;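 active = thallium flux slope beyond 3 SD from same-plate DMSO control mean in most replicates, usually higher, sometimes lower; inconclusive = repeat tests gave conflicting results; inactive = no significant difference from controls in most replicates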;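 note: slope of initial-normalized fluorescence between seconds 10 and 20 after thallium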
HEK counter2: native HEK Tl+ uptake effects, second counter-screen – HEK cells, counterscreen 2, counter-screen for KCC2 modulator project, confirmation. thallium flux slope at 10 µM. shares compounds with Cl transport mod. actives 33% (n = 3,700). HEK293 parental, thallium flux FluoZin-2 fluorescence slope;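 active = thallium flux slope above the same plate's solvent-control mean plus 3 SD in both duplicate wells; inconclusive = duplicate wells that disagreed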;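 note: run without ouabain in cells lacking the KCC2 cotransporter; slope of fluorescence scaled to its starting value between 10 and 20 s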
The depositor's hits bear a star; ? = inconclusive; · = no result shown.

SMILES	EP2 mod	PGE2 EP2 inh	S1P3 antagonist	Cl transport mod	KCC2 sec1	KCC2 bumet counter	KCC2 sec2	HEK293 Tl flux	KCC2 ouabain	HEK counter2
O=C(COC(=O)c1cc([N+](=O)[O-])ccc1NCCO)c1ccc(Cl)cc1	18	16	10	-1.5	·	·	·	·	·	·
Cc1nn(Cc2ccccc2)c(C)c1NC(=O)c1noc2c1CCc1ccccc1-2	-45	13	·	-4.7*	0.0098	?	0.035	0.0078	?	0.011
CS(=O)(=O)c1ccc(C(=O)Nc2ccc(N3CCOCC3)cc2)c(Cl)c1	-28	4	6	-0.0084	·	·	·	·	·	·
CCC(=O)N(CCC(c1ccccc1)c1ccco1)Cc1cccs1 (configuration not stated)	46	8	·	-1.5	·	·	·	·	·	·
C=CCn1c(SCC(N)=O)nc2scc(-c3ccc(C)o3)c2c1=O	-21	9	-10	37*	0.0073	0.028*	0.047*	0.037*	0.042*	0.035*
CN(c1ccccc1)S(=O)(=O)c1ccc(Cl)c(C(=O)Nc2ccc(N3CCOCC3)cc2)c1	-39	5	4	-2.7*	0.006	0.0062	0.029	0.0064	0.017	0.0094
Cc1nc2c(-c3ccc(Cl)cc3)c(C)[nH]n2c(=O)c1Cc1ccccc1	-37	7	-11	4.9*	0.0066	0.013*	?	0.012*	?	0.012*
CCOCCCNS(=O)(=O)c1ccc2c(c1)NC(=O)C(C)O2 (configuration not stated)	-44	5	·	·	·	·	·	·	·	·
c1ccc(CN2CN=C(Nc3nc4ccccc4s3)NC2)cc1	-22	4	·	-0.02	·	·	·	·	·	·
COc1ccccc1NC(=O)C1=C(C)NC2=C(C(=O)CCC2)C1c1ccccc1OC (configuration not stated)	-58	8	·	·	·	·	·	·	·	·
CC(=O)c1sc(-c2ccc(F)cc2)cc1NS(=O)(=O)c1ccc(C)cc1	-12	19	-8	10*	0.011	0.0064	0.036	0.0077	0.023	0.01
CC(NC(=O)c1ccc2c(c1)NC(=O)C(C)(C)O2)c1ccc2c(c1)CCC2 (configuration not stated)	-85	4	·	·	·	·	·	·	·	·
CC(O)(C(=O)NCCc1nc(-c2ccncc2)n[nH]1)c1ccccc1 (configuration not stated)	-17	·	·	·	·	·	·	·	·	·
COc1cc2cc(CN(C(=S)NC3CCCCC3)C3CCCC3)c(=O)[nH]c2cc1OC	32	14	·	·	·	·	·	·	·	·
O=C1CCN(S(=O)(=O)c2ccccc2)N1	42	·	·	-5.6*	0.009	0.0068	0.029	0.0074	0.066	0.0098
CC(=O)c1cc2c(cc1NS(=O)(=O)c1ccc(C)cc1)OCCO2	-31	14	17	-0.3	·	·	·	·	·	·
COc1ccc(-c2csc3ncn(CC(=O)N4CCCCC4)c(=O)c23)cc1	-55	12	·	·	·	·	·	·	·	·
NNC(=O)c1c[nH]c2ccccc12	-9	7	·	·	·	·	·	·	·	·
COc1ccc(C2/C=C\CN(C(=O)CC(C)C)CC(=O)N2Cc2ccc(F)cc2)cc1 (configuration not stated)	9	12	·	-3*	0.016	0.0034	0.025*	0.0059*	0.015	0.0087
c1ccc(-c2nc(Sc3ncnc4c3cnn4-c3ccccc3)n[nH]2)cc1	-8	·	-16	-6.7*	0.007	0.0049	0.023*	0.0069	?	0.011
COc1cc(OC)c(-c2nc(-c3ccccc3)no2)cc1OC	20	8	·	·	·	·	·	·	·	·
CC(Sc1nnc(-c2ccccc2O)o1)C(=O)Nc1ccc(Br)cc1 (configuration not stated)	-64	4	·	·	·	·	·	·	·	·
O=c1c2sccc2[nH]c(=S)n1Cc1ccccc1	24	8	-19	68*	0.0088	0.11*	0.084*	0.086*	0.094*	0.079*
CC(C)C(=O)Nc1ncc(C(F)(F)F)cc1Cl	12	11	·	0.13	·	·	·	·	·	·
C=C(C)Cn1c(=S)[nH]c2ccccc2c1=O	10	7	·	25*	0.014*	0.074*	0.031	0.024*	0.049*	0.014*
SMILES	EP2 mod	PGE2 EP2 inh	S1P3 antagonist	Cl transport mod	KCC2 sec1	KCC2 bumet counter	KCC2 sec2	HEK293 Tl flux	KCC2 ouabain	HEK counter2
COc1ccccc1C(=O)NNC(=O)C(=O)NC(C)C	34	6	-7	4.3*	0.014*	0.02*	0.029	0.011*	?	0.011*
CC(OC(=O)c1ccccc1NCc1ccco1)C(=O)Nc1ncc(Cl)cc1Cl (configuration not stated)	26	13	·	-3*	0.0089	0.0058	0.03	0.0064	?	?
O=c1c2cc(N3CCOCC3)ccc2[nH]c(=S)n1CCCN1CCCC1	-1	5	·	0.5	·	·	·	·	·	·
Cc1cc(C(=O)COC(=O)CCc2nc3ccccc3s2)c(C)n1C	-28	10	6	-3.2*	0.0069	?	0.023*	0.0063	0.016*	0.0088
Cc1sc2nc(SCC(=O)Nc3ccccc3Br)[nH]c(=O)c2c1C	0	5	·	·	·	·	·	·	·	·
CC(C)NC(=O)C1CCN(S(C)(=O)=O)CC1	9	9	·	·	·	·	·	·	·	·
CCOC(=O)c1ccc(NC(=O)c2nn(CC)cc2Br)cc1	-20	4	25	-1.2	·	·	·	·	·	·
COc1ccccc1C(=O)NNC(=O)c1sccc1-n1cccc1	-5	5	-16	·	?	0.046*	0.048*	0.04*	0.05*	0.04*
CCN(CCCn1c(=S)[nH]c2ncccc2c1=O)c1ccccc1	26	5	-1	78*	0.019*	0.14*	0.038	0.12*	0.12*	0.023*
